# PubChem BioAssay
# Active and inactive are the calls of the source. No rule for the calls is given here.
# Assay: inhibition of Brca1/Bard1 split-luciferase complementation, confirmation, counter-screen for Mdm2/MdmX interaction inhibitor project, luminescence, single concentration (AID 504668)
# Details: Brca1/Bard1 bimolecular luciferase complementation counterscreen, at 8 µM, hits give high values
row,SMILES,inhibition
1,Cc1nnnn1/C(=C\c1ccccc1)C(=O)OCC(=O)Nc1cccc(S(=O)(=O)N(C)C)c1,34% (active)
2,Nc1nonc1-c1nc2ccccc2n1CC(=O)Nc1ccccc1,24.8% (active)
3,Cc1ccc(C(=O)Nc2nc(-c3ccccn3)cs2)s1,34.6% (active)
4,Nc1ccc(C(=O)OCc2nc3cc4ccccc4cc3[nH]2)cc1,34.5% (active)
5,Cc1ccc(O)c(N=Nc2nccs2)c1,23.2% (active)
6,COc1ccc(C(=O)Nc2nc3c(s2)CCCC3)cc1S(=O)(=O)N1CCCc2ccccc21,23.4% (active)
7,CC[C@@H](C(=O)[C@@H](C)[C@@H](O)[C@H](C)CCc1ccc(C)c(O)c1C(=O)O)[C@H]1O[C@](CC)([C@H]2CC[C@](O)(CC)[C@H](C)O2)C[C@@H]1C,35.2% (active)
8,O=C(Nc1ccc(OC(F)(F)F)cc1)Nc1cccc([N+](=O)[O-])c1,35.8% (active)
9,Cc1ccc(/C=N/NC(=O)c2c(-c3ccccc3)noc2C)c(O)c1,31.1% (active)
10,Cc1cc(SC#N)cc(C)c1NC(=O)CCl,33.8% (active)
11,Nc1nc(Cl)nc2c1ncn2C1CC(O)C(CO)O1 (stereo not given),25.6% (active)
12,c1ccc(-[n+]2nc(Nc3cccc4ccccc34)sc2-c2c3ccccc3cc3ccccc23)cc1,23.6% (active)
13,COc1ccc(N/N=C/c2c(C(=O)O)ccc3ccccc23)cc1,24.1% (active)
14,COc1ccc(/C=C2/SC(=S)N(CCCC(=O)Nc3cccc(O)c3)C2=O)cc1,28.6% (active)
15,O=C(c1ccc(S(=O)(=O)c2ccccc2Cl)c([N+](=O)[O-])c1)N1CCN(Cc2ccccc2)CC1,29.6% (active)
16,N#Cc1c2ccc(O)cc2n2ccccc12,35.2% (active)
17,O=C1c2ccccc2NC(c2ccc(Cl)cc2Cl)N1O (stereo not given),30.7% (active)
18,C=CCc1cccc(/C=N/NC(=O)CNc2ccccc2OC)c1O,28.3% (active)
19,Cc1cc(C(=O)CCl)c(C)n1CCc1ccc(Cl)cc1,30.7% (active)
20,O=C(N/N=C(\Cc1ncc[nH]1)c1ccccc1)c1cccnc1,33.1% (active)

row,SMILES,inhibition
1,CCN(CC)CCCNC(=O)c1ccc2c(Cl)c3c(nc2c1)CCCC3,30.8% (active)
2,CC(=O)Oc1c(-c2ccc(Br)o2)oc2ccccc2c1=O,29.9% (active)
3,Cn1ccc2cc(-c3ccc4ncnc(NCc5cccs5)c4c3)ccc21,25% (active)
4,COc1cc(OC)c2cc(C(=O)N/N=C/c3cccc(OC)c3O)[nH]c2c1,33.8% (active)
5,CCC(=O)NC(c1ccc(C)cc1)c1cc(Cl)c2cccnc2c1O (stereo not given),23.8% (active)
6,Cc1cc(C)c(S(=O)(=O)N2CCCCC2CCNC(=O)C(=O)NC2CC2)c(C)c1 (stereo not given),25.4% (active)
7,C=C(C(=O)c1ccccc1)C(C)CC(=O)c1ccccc1 (stereo not given),32.4% (active)
8,CC[N+]1=C(C)C(C)(C)c2cc(C)ccc21,28.2% (active)
9,CCOC(=O)Cn1c(-c2nonc2NC(=O)c2ccccc2F)nc2ccccc21,34.7% (active)
10,O=C(Nc1nc(-c2ccccn2)cs1)c1cccc(-n2cnnn2)c1,26.2% (active)
11,O=C(NC1CCCc2c1cnn2-c1ccccc1F)c1ccccn1 (stereo not given),28.6% (active)
12,CCN(CC)Cc1c(O)ccc2c1O/C(=C\C=C\c1ccccc1)C2=O,25.3% (active)
13,O=C(Nc1ccc(Br)c(C(F)(F)F)c1)c1ccc(C(F)(F)F)cc1,28.7% (active)
14,CC1CCN(S(=O)(=O)c2ccc(C(=O)Nc3nnc(-c4ccco4)o3)cc2)CC1,34.2% (active)
15,COc1ccc(/C=c2/sc3n(c2=O)C(c2ccccc2OC)C2=C(N=3)c3ccccc3CC2)cc1O (stereo not given),29.6% (active)
16,COc1ccc(C)cc1NC(=O)c1ccccc1NS(=O)(=O)c1ccc(Cl)s1,32.4% (active)
17,O=C(N/N=C/c1cc(Br)cc(Br)c1O)c1cccc(N2CCCC2=O)c1,26.3% (active)
18,O=C(Nc1nc(-c2ccccn2)cs1)c1cccc(S(=O)(=O)N2CCOCC2)c1,33.4% (active)
19,Cc1ccc(S(=O)(=O)c2nc(S(=O)(=O)c3ccccc3)sc2N2CCN(C)CC2)cc1,23.7% (active)
20,O=C(Nc1ccc(F)c(Cl)c1)Nc1csc2ccccc12,35% (active)
